# Source: PubChem BioAssay
# RORg inh: blocks mouse ROR gamma transcriptional activity; P51450; Drosophila S2 Gal4-RORgamma UAS-luciferase reporter, 20 h; Potency, µM (doses to about 53.6 µM), hits mostly inhibitors; 310,000 tested, 5.4% active; note: nearly all actives have a fitted effect of over 60% in size
# Target sequence (P51450 whole entry, looked up, the tested form may be a part): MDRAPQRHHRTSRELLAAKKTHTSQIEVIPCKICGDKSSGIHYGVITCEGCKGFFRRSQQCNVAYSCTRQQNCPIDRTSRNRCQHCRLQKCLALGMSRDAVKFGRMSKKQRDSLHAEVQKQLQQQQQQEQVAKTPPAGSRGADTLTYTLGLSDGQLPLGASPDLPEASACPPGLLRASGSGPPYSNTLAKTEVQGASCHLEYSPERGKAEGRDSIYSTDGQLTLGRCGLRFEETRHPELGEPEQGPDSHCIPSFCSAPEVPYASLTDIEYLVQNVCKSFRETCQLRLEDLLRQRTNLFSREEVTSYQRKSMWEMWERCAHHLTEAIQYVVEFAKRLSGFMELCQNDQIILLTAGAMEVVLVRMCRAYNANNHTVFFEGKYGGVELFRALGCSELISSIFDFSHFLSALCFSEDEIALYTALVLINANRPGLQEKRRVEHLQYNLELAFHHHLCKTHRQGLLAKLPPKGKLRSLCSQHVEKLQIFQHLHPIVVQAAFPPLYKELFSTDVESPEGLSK
#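 Using a luciferase readout, inhibitors were identified by reduced reporter activity in Drosophila cells coexpressing a copper-inducible Gal4–ROR gamma fusion and UAS-driven Photinus luciferase, incubated 20 hr after 700 uM copper sulfate.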
# S2 tox: cell viability loss in ATXN counter-screen. S2 cells (HEK-293 line with an ATXN2-luciferase reporter) viability, CellTiter-Fluor protease fluorescence, 24 h. Potency, µM (top dose mostly 56.7 µM), usual class: cytotoxic. 400,000 tested, 0.49% active. AID 651635; note: nearly all actives have a fitted effect of over 40% in size
# ATXN2 expr inh: inhibitors of ATXN2 expression; HEK-293 ATXN2-luciferase reporter, luminescence, 24 h; Potency, µM (doses to about 57 µM), usual class: inhibitors; 360,000 tested, 0.72% active; AID 1745845; note: nearly all actives have a fitted effect of over 55% in size
#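 ATXN2-luciferase reporter cells (luciferase flanked by upstream and downstream ATXN2 gene portions) were treated 24 h at 37 °C with compounds at up to 57 uM. SteadyGlo luminescence gave expression; GF-AFC fluorescence gave viability.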
# HepG2 tox: kills HepG2 cells in TGF-b inhibitor counter-screen | 410,000 tested, 0.76% active | Potency, µM (highest dose often 46.1 µM), usual class: cytotoxic | HepG2 CAGA-GFP viability, ATP luminescence, 18 h
#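 CellTiter-Glo luminescence gave cytotoxicity after 18 hours at 37 degrees C. The cells were HepG2 CAGA-GFP in 1% FBS DMEM, stimulated with 500 pg/mL TGF-beta after compound addition. %Activity was normalised to no-cell wells (complete cell-killing) and DMSO (no toxicity), and curves were fitted and classified.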
# VP16 counter: counter-screen for ROR gamma inhibitors: Gal4-VP16 reporter; Drosophila S2 Gal4-VP16 UAS-luciferase, luminescence, 20 h; Potency, µM (top dose mostly 53.6 µM), hits mostly inhibitors; 310,000 tested, 3.5% active; AID 2546;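 note: Gal4-VP16 expression switched on by copper sulfate through the metallothionein promoter; nearly all actives have a fitted effect of over 50% in size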
# TGFb SMAD3 inh: inhibitors of TGF-b signaling | HepG2 CAGA-GFP TGF-b/SMAD3 reporter, GFP fluorescence, 18 h; TGF-beta stimulated, 500 pg/mL final | Potency, µM (highest dose often 46.1 µM), actives largely listed as inhibitors | 410,000 tested, 1.2% active | AID 588855; note: nearly all actives have a fitted effect of over 65% in size
#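 GFP signal (ex488/em500-530) from TGF-beta-stimulated HEPG2 CAGA-GFP cells, 500 pg/mL final, 18 h at 37 degrees C in DMEM plus 1% FBS, normalized to unstimulated and DMSO-stimulated controls.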
# Hits are given with their value; – = inactive; ? = inconclusive; · = no result given. An excerpt weighted towards active compounds, which were near 6.1% of everything screened. Calls come from the whole dose curve; as a rule, active = well fitted curve in the direction sought with a large enough effect; inconclusive = small, poorly fitted or top-dose-only effect, or another doubt; inactive = no such curve, though single readings can be large; an effect the other way counts as inactive or inconclusive.
SMILES,RORg inh,S2 tox,ATXN2 expr inh,HepG2 tox,VP16 counter,TGFb SMAD3 inh
COC(=O)c1c(C)oc2ccc(N(C(=O)c3ccncc3)S(=O)(=O)c3ccc(OC)cc3)cc12,·,·,·,–,·,–
C[C@@H](O[C@H]1OCCN(Cc2n[nH]c(=O)[nH]2)[C@@H]1c1ccc(F)cc1)c1cc(C(F)(F)F)cc(C(F)(F)F)c1,·,31.6µM,?,·,·,·
CN(C)c1ccc(C(=C2C=CC(=[N+](C)C)C=C2)c2c(O)c(S(=O)(=O)[O-])cc3cc(S(=O)(=O)O)ccc23)cc1,8.9µM,·,·,–,8.9µM,–
O=C(CC(c1cccs1)N1Cc2ccccc2C1=O)Nc1ccccc1F (centres undefined),·,–,–,–,·,–
CC[C@H](C)[C@H](NC(=O)[C@H](Cc1ccc(O)cc1)NC(=O)[C@@H](NC(=O)[C@H](CCCN=C(N)N)NC(=O)[C@@H](N)CC(=O)O)C(C)C)C(=O)N[C@@H](Cc1cnc[nH]1)C(=O)N1CCC[C@H]1C(=O)O,–,·,·,·,–,·
Cc1c(C(=O)OC/C(O)=C(\C#N)c2nc3ccccc3[nH]2)oc2ccccc12,?,?,?,–,?,13µM
COc1ccc(Cl)cc1NC(=S)N1CCC(c2ccc(C)cc2)C1 (centres undefined),13µM,–,–,–,–,–
C=CCn1c(NCc2ccco2)nc2ccccc21,–,–,–,–,–,–
O=C(Nc1nc(-c2ccccn2)cs1)C1CCCC1,8.9µM,–,–,–,?,–
Cn1cc(/C=N/NC(=O)COc2ccccc2[N+](=O)[O-])c2ccccc21,?,–,·,–,13µM,–
O=c1ccc(-c2n[nH]c(=S)n2-c2ccc(F)c(Cl)c2)n[nH]1,–,–,–,–,–,–
CC(=O)Nc1ccccc1-c1nc2ccccc2n(C(C)C(=O)Nc2cc(Cl)ccc2C)c1=O (centres undefined),·,?,–,–,·,?
COCCCNC(=O)CSC1=Nc2ccccc2C2=NC(CCC(=O)NCc3ccccc3OC)C(=O)N12 (centres undefined),·,·,·,–,·,–
CCN(CC)CCn1c(=S)[nH]c2ccccc2c1=O,–,–,–,–,–,?
CN(Cc1nc(-c2ccncc2)no1)S(=O)(=O)c1ccccc1,2.5µM,–,–,–,–,–
Cc1cc2nc3ccc(=[N+](C)C)cc-3sc2cc1N,?,13µM,7.1µM,8.9µM,35µM,?
CCCn1c(=S)[nH]c2sc3c(c2c1=O)CCCC3,0.28µM,–,–,–,0.89µM,–
Cn1cc(C2=C(c3c4n(c5ccccc35)CCC(CN)C4)C(=O)NC2=O)c2ccccc21 (centres undefined),·,·,24.3µM,·,·,·
O=C(Nc1nncs1)c1cccc(S(=O)(=O)N2CCc3ccccc32)c1,–,–,–,–,–,–
OC[C@@H]1[C@@H](c2ccc(Cl)cc2)C(c2cccc(Cl)c2)=NN1c1ccccc1,–,·,?,12.6µM,?,11.2µM
CCCCOc1ccc(-c2n[nH]c(=S)n2Cc2ccccc2)cc1,1.6µM,–,–,–,?,–
COc1ccc(S(=O)(=O)N2CCC[C@H]2C(=O)N2CCC[C@H]2C(=O)NCc2ccccc2)cc1C,·,–,–,·,·,·
Cc1ccc(/C=N/Nc2ncc(Cl)cc2Cl)s1,4.5µM,–,–,–,7.1µM,?
O=C(CSc1c2c(nc3cc(Cl)ccc13)CCCC2)NCc1ccco1,–,–,–,–,–,18µM
CC(=O)c1ccc(NC(=O)C2CCCC2)cc1,–,–,–,–,–,–
SMILES,RORg inh,S2 tox,ATXN2 expr inh,HepG2 tox,VP16 counter,TGFb SMAD3 inh
CC(=O)Nc1ccc(Nc2cc(C)nc3c(-c4ccccc4)cnn23)cc1,13µM,–,–,–,7.9µM,–
Cc1ccccc1NC(=O)CSc1nc(-c2ccccc2)cn1-c1ccccc1F,·,?,?,–,·,11.2µM
COc1ccc(CNC(=O)CCc2nnc3n(CC(C)C)c(=O)c4ccccc4n23)cc1,·,·,·,–,·,–
COc1ccccc1Nc1nc(N)nc(CSC(=S)N2CCCCC2C)n1 (centres undefined),7.94µM,–,–,–,7.08µM,–
O=C(N/N=C/c1nn(-c2ccccc2)cc1-c1ccccc1)c1ccncc1,1.6µM,?,–,–,3.2µM,–
Cc1cccc(/C=N/n2c(-c3ccncc3)n[nH]c2=S)c1,11.2µM,–,–,–,?,–
C=CCn1c(N)cc(=O)nc1SCC(=O)NC(C)c1ccccc1 (centres undefined),–,–,–,–,18µM,–
COc1cc(OC)cc(C(=O)O/N=C(\N)c2cccc(C)c2)c1,–,–,·,–,?,–
CCOC(=O)C(=Cc1ccccc1)C(=O)OCC,13µM,·,·,·,13µM,·
CCc1ccccc1NC(=O)Cn1nc(N2CCN(c3ccccc3OC)CC2)ccc1=O,·,–,–,–,·,–
Cc1ccc(NC(=O)CSc2nc3ccccc3c(=O)n2CCC(=O)NC2CCCCC2)cc1C,·,–,–,–,·,–
Cc1cccc(NC(=S)NNC(=O)COc2ccc(Cl)cc2Cl)c1,4.47µM,–,–,–,2.82µM,–
O=C(c1ccc2c(=O)n(Cc3ccc4c(c3)OCO4)c(=S)[nH]c2c1)N1CCCCC1,?,?,–,–,–,–
C[C@@H](NC(=O)c1nc[nH]c1C(=O)OCc1ccccc1)c1ccccc1,·,–,–,–,·,?
CCOC(=O)c1ccc(NC(=O)c2oc3c(c2C)-c2nn(Cc4ccccc4Cl)cc2CC3)cc1,·,·,·,–,·,–
Cc1scc(-c2n[nH]c(=S)n2Cc2ccccc2)c1C,2.2µM,–,–,–,11µM,–
S=C1NCN(C2CCCCC2)CN1Cc1ccccc1,1.78µM,–,–,–,3.55µM,–
COc1cc(NCCCCCCCN)c2ncccc2c1,1.6µM,–,–,–,?,?
CC(C)(C)c1ccc(Cn2cnc3c(cnn3C(C)(C)C)c2=O)cc1,·,·,·,–,·,–
CCCNC(=O)[C@H]1O[C@H]1C(=O)N[C@H](C(=O)N1CCC[C@@H]1C(=O)OC)C(C)CC (some centres undefined),·,·,22µM,·,·,·
CCCn1nnnc1NC(=O)COc1ccc(CC)cc1,10µM,?,–,–,11.2µM,–
CCc1ccc(/C=N/NC(=O)c2cc(C3CC3)nc3ccccc23)s1,1.26µM,?,–,–,1.78µM,–
CC(C)c1ccc(NC(=S)N2CCCC2)cc1,10µM,–,–,–,?,–
CSc1ccc(/C=C/C(=O)c2ccc(NC(=O)C(C)C)cc2)cc1,?,–,–,14µM,–,–
CN1/C(=C\C=N\NC(=O)c2cccnc2)C(C)(C)c2ccccc21,0.501µM,–,?,–,0.891µM,–
Cc1cc(C)cc(OCC(O)CN2CCC(CN3C(=O)c4cccc5cccc(c45)C3=O)CC2)c1 (centres undefined),–,·,20µM,20µM,–,?
O=C(C=Cc1ccccn1)c1ccccc1,·,·,?,10µM,·,6.3µM
CCn1c(-c2sc(-c3ccccc3)nc2C)n[nH]c1=S,3.55µM,–,–,–,?,–
Cc1cc(NC(=O)C(C)(C)Oc2ccc(Cl)cc2)cc(-c2nc3ncccc3o2)c1O,·,–,–,–,·,–
CCOC(=O)N1CCN(C(=O)CSc2nc3ccccc3c(=O)n2-c2ccccc2)CC1,–,?,–,–,–,3.2µM
